Experiment [1] in a line: Nuclear factor erythroid 2-related factor 2/antioxidant responsive element (Nrf2/ARE) small molecule agonists: qHTS cell viability counter screen in human keratinocytes (AID 1919968; active = well fitted curve in the direction sought with a large enough effect in the repeat runs; an effect the other way counts as inactive or inconclusive; note: nearly all actives have a fitted effect of over 55% in size). A digest of the protocol:
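Parallel cytotoxicity read: KeratinoSens HaCaT cells, compound treatment 23 h, viability by CellTiter-Fluor fluorescence 1 h post-reagent.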

Experiment [2] in a line: Nuclear factor erythroid 2-related factor 2/antioxidant responsive element (Nrf2/ARE) small molecule agonists: luciferase reporter gene qHTS assay in human keratinocytes (AID 1919969). Note: nearly all actives have a fitted effect of over 35% in size. Note: potency is the fitted concentration of half-maximal effect.
Experiment [3] concerns the target Gonadotropin-releasing hormone receptor (Homo sapiens) (UniProt P30968). The experiment in a line: Human gonadotropin-releasing hormone receptor (GnRHR) small molecule agonists, calcium flux assay in GnRHR-HEK293 cells (AID 1920063). Note: nearly all actives have a fitted effect of over 35% in size. The method in brief:
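Calcium flux, agonist mode, human GnRHR stably integrated in HEK293; dye 1 h at 37 C before compound; Ex/Em=480/540 kinetic read, 3 min; 15 concentrations, triplicate.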

Experiment [4] has as its target KiSS-1 receptor (Homo sapiens) (UniProt Q969F8). The experiment in a line: Human kisspeptin (KISS1R) small molecule agonists, calcium flux assay in KISS1R-HEK293 cells (AID 1920064; active = well fitted curve in the direction sought with a large enough effect in the repeat runs; an effect the other way counts as inactive or inconclusive). A digest of the protocol:
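Triplicate 15-concentration series were applied to dye-loaded human KISS1R HEK293 cells, and agonist-evoked calcium fluorescence was captured for 3 min.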

Experiment [5] can be described thus: G protein-coupled receptor (GPCR) small molecule agonists, calcium flux assay: HEK293 wild type cell line counter screen (AID 1920065). The method in brief: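 Non-specific calcium responders were flagged by adding DMSO-dissolved compounds to dye-loaded cells and reading 480/540 nm fluorescence each second for 3 min; ATP served as positive control.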
The nature of experiment [6]: p53 small molecule agonists, cell-based qHTS assay with human liver microsomes (AID 1963577).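 Note: p53 response element beta-lactamase reporter cells with liver microsomes plus NADPH.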 The method in brief:
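16 h, 37 C exposure of p53RE-bla cells to compounds with human liver microsomes and NADPH (0.5 mg/mL final each); detection via LiveBLAzer mixture, 2 h dark at room temperature.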

Experiment [7] in a line: p53 small molecule agonists, cell-based qHTS assay with rat liver microsomes (AID 1963578). The method in brief: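 With rat liver microsomes and NADPH present (0.5 mg/mL final each), p53RE-bla cells are treated with compound for 16 h at 37 C. LiveBLAzer detection mixture is then applied for 2 h at room temperature in the dark.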
Experiment [8] can be described thus: p53 small molecule agonists, cell-based qHTS assay with human liver microsomes: qHTS cell viability counter screen (AID 1963579). Note: nearly all actives have a fitted effect of over 45% in size. A digest of the protocol: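 In this multiplexed counter screen, the reporter plates were subsequently treated with CellTiter-Glo so that cell viability, reflected by luminescence, could be recorded for p53RE-bla cells dosed 16 h with compounds under microsomal activation (HLM and NADPH).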

A short description of experiment [9]: p53 small molecule agonists, cell-based qHTS assay with rat liver microsomes: qHTS cell viability counter screen (AID 1963580). Note: nearly all actives have a fitted effect of over 45% in size. The method in brief: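 Cytotoxicity counter screen: intracellular ATP measured by CellTiter-Glo luminescence in the same wells as the beta-lactamase reporter read, on HCT-116 p53RE-bla cells exposed 16 h at 37 C to compounds with rat liver microsomes and NADPH, each 0.5 mg/mL final.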

A short description of experiment [10]: p53 small molecule agonists, cell-based qHTS assay: qHTS cell viability counter screen (AID 1963581). Note: nearly all actives have a fitted effect of over 45% in size. The method in brief: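 Multiplexed with the reporter read, a CellTiter-Glo step (30 min, room temperature) gauges ATP-based viability of HCT-116 p53RE-bla cells after 16 h compound incubation at 37 C.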
The nature of experiment [11]: p53 small molecule agonists, cell-based qHTS assay (AID 1963582; active = well fitted activation curve with a large enough effect in the signal ratio in the repeat runs, not every such curve was filed as active; the % refers to the signal ratio). A digest of the protocol: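 Beta-lactamase reporter cells (p53RE-bla) treated with compounds for 16 h at 37 C; FRET substrate, 2 h, room temperature; fluorescence intensity.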
For experiment [12], the target named is 5-hydroxytryptamine receptor 2A (Homo sapiens) (UniProt P28223). The experiment in a line: 5-hydroxytryptamine receptor 2A (HTR2A) small molecule antagonists, cell-based qHTS assay (AID 1963586). Note: nearly all actives have a fitted effect of over 45% in size. A digest of the protocol:
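CHO cells stably expressing human HTR2A were plated for 18 h at 37 C, then loaded with calcium dye for 1 h. Compounds were preincubated 5 min at room temperature before DOI (4 nM solution) was added. Kinetic fluorescence was read for 3 min.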

For experiment [13] the target is unchanged. Nature of the experiment: 5-hydroxytryptamine receptor 2A (HTR2A) small molecule agonists, cell-based qHTS assay (AID 1963587). Note: nearly all actives have a fitted effect of over 30% in size. The method in brief:
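CHO cells stably expressing human HTR2A, plated 18 h, loaded with calcium dye 1 h at 37 C. Agonist mode: compounds added and intracellular calcium fluorescence recorded kinetically for 2 min at 1 sec intervals.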

The nature of experiment [14]: cAMP Responsive Elements (CRE) small molecule agonists, cell-based qHTS assay (AID 1963590). A digest of the protocol: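 Quantitative HTS for CRE agonists: HEK 293T CRE-bla cells, overnight plating, 3 h compound incubation at 37 C/5% CO2, then 2 h room-temperature LiveBLAzer B/G FRET substrate loading.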
Experiment [15] has as its target Beta-2 adrenergic receptor (Homo sapiens) (UniProt P07550). The experiment in a line: Adrenergic beta2 receptor (ADRB2) small molecule antagonists, cell-based qHTS assay (AID 1963592). Note: series mostly up to about 92 µM; nearly all actives have a fitted effect of over 50% in size. The method in brief:
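Assay format: CHO-ADRB2 cells, 18-20hr seeding at 37C/5% CO2, then compound plus 1nM isoproterenol agonist mix for 0.5hr RT. Homogeneous time-resolved fluorescence cAMP detection after 1hr, expressed as 665/615 nm ratio.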

Experiment [16] concerns the target D(2) dopamine receptor (Homo sapiens) (UniProt P14416). Nature of the experiment: Dopamine D2 receptor (DRD2) small molecule agonists, cell-based qHTS assay (AID 1963594). Note: nearly all actives have a fitted effect of over 35% in size. A digest of the protocol: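 HEK293 cells stably expressing human DRD2, pre-treated with PDE inhibitor Ro20-1724 (0.1 mM final) and compound 10 min at room temperature, then stimulated with NKH477 (200nM […]) for 30 min. cAMP read by HTRF (665/620 nm).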

Experiment [17] has the same target. The experiment in a line: Dopamine D2 receptor (DRD2) small molecule antagonists, cell-based qHTS assay (AID 1963595; active = well fitted inhibition curve with a large enough effect in the signal ratio in the repeat runs, with a control signal flat; the % refers to the signal ratio). The method in brief: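 Antagonist mode in DRD2-HEK293 cells: after compound addition with 0.1 mM Ro20-1724, cells received quinpirole (12 nM) and NKH477 (200 nM) for 30 min at room temperature; HTRF cAMP read after 1 h detection.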
In experiment [18] the target is Muscarinic acetylcholine receptor M1 (Homo sapiens) (UniProt P11229). The experiment in a line: Cholinergic receptor muscarinic 1 (CHRM1) small molecule agonists, cell-based qHTS assay (AID 1963589). Note: nearly all actives have a fitted effect of over 35% in size. A digest of the protocol: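 qHTS, 15-point titration, 3 independent runs: compounds pin-transferred onto dye-loaded CHRM1-CHO cells (human M1), calcium fluorescence followed every second to detect agonism.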

A short description of experiment [19]: cAMP Responsive Elements (CRE) small molecule antagonists, cell-based qHTS assay (AID 1963591; active = well fitted inhibition curve with a large enough effect in the signal ratio in the repeat runs, not every such curve was filed as active; the % refers to the signal ratio). The method in brief:
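Fluorescence intensity from cleaved LiveBLAzer B/G substrate (2 h, room temperature) quantified CRE-bla activity in HEK 293T cells exposed 3 h to compound with 0.25 uM final NKH477.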

The structures appear in SMILES notation. Unmarked numbers belong to inactive results. Inconclusive results are not listed. Activity calls are given as the source filed them. Unless noted, calls come from the whole dose curve.

Sequence of Muscarinic acetylcholine receptor M1 (Homo sapiens) (P11229 whole entry, looked up): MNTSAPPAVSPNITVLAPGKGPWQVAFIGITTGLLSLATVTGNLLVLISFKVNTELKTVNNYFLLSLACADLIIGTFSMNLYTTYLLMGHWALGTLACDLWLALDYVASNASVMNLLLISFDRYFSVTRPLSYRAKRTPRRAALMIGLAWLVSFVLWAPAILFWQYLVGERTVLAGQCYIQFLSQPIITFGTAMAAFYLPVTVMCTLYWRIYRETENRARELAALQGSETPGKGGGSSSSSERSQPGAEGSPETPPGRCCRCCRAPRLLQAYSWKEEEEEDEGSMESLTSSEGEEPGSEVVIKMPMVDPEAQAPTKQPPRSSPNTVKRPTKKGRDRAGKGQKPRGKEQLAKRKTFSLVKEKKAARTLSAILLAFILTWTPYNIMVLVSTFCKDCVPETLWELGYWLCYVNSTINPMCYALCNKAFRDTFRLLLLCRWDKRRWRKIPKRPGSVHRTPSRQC
Sequence of KiSS-1 receptor (Homo sapiens) (Q969F8 whole entry, looked up): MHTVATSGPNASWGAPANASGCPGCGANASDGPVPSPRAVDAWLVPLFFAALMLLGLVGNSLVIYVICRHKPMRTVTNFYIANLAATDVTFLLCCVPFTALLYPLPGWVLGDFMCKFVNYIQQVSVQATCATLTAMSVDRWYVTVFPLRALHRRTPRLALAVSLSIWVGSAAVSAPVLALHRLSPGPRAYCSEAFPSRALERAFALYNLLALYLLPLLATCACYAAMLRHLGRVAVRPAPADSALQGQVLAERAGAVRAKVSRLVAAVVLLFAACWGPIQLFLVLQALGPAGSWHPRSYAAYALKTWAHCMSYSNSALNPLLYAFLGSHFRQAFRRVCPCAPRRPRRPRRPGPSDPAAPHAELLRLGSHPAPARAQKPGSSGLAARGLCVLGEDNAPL
Sequence of 5-hydroxytryptamine receptor 2A (Homo sapiens) (P28223 whole entry, looked up): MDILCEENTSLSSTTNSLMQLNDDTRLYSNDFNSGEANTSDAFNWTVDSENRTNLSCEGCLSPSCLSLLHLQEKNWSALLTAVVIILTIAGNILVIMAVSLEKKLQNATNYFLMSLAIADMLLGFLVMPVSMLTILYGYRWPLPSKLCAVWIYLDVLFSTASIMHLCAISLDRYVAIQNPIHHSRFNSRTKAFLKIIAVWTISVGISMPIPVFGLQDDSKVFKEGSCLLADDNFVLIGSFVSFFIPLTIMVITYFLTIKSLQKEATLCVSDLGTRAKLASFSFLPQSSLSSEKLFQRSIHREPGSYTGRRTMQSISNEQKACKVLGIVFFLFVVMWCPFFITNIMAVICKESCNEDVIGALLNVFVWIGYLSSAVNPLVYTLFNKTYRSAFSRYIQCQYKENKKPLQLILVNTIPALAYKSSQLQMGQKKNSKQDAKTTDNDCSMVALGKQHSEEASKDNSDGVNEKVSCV
Sequence of D(2) dopamine receptor (Homo sapiens) (P14416 whole entry, looked up): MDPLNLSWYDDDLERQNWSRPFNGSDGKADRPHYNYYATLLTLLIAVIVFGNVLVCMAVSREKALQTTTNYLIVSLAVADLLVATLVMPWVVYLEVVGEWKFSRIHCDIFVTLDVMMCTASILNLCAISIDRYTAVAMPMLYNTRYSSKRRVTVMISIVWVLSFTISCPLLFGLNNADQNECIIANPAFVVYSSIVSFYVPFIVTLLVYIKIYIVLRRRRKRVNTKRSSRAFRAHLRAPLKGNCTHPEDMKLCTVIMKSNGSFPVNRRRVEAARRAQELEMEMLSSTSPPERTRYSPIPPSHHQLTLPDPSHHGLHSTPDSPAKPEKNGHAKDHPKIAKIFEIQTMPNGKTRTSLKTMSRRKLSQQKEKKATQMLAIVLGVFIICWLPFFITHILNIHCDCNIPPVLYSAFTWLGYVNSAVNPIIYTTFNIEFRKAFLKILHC
Sequence of Gonadotropin-releasing hormone receptor (Homo sapiens) (P30968 whole entry, looked up): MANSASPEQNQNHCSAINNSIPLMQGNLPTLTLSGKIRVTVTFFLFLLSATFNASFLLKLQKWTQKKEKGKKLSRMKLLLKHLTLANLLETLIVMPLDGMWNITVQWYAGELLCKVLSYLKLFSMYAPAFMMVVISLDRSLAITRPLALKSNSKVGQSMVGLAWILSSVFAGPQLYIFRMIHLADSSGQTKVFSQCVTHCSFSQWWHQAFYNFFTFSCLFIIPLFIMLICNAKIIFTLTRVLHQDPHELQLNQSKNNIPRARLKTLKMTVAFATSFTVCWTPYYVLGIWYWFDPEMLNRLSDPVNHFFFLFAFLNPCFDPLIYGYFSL
Sequence of Beta-2 adrenergic receptor (Homo sapiens) (P07550 whole entry, looked up): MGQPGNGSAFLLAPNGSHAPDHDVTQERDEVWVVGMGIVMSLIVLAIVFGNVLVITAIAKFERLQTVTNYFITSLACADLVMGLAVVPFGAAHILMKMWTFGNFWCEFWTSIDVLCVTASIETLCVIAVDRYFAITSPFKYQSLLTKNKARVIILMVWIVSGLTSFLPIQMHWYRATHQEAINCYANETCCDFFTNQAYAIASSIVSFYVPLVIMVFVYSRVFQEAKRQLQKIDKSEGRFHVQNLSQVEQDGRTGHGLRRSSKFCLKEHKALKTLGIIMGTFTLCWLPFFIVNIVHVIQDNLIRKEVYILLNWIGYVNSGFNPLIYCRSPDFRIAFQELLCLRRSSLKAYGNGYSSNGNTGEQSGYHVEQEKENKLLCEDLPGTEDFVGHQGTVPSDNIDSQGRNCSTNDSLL

Turning to `O=CC(=O)c1ccccc1`, the Potency result in experiment [1], in experiment [3], in experiment [6], in experiment [7], in experiment [8] and in experiment [9] was “inactive” throughout. The Potency entry in [10], in experiment [11], in [12], in experiment [13], in experiment [14] and in experiment [15] was “inactive” throughout. Besides, the Potency entry in [16] and in experiment [17] was “inactive” each time. Besides, the Potency in experiment [2] was 68.7 µM (active). The result in experiment [4] and in experiment [5] was inactive.

For `CC(CNC1CCCCC1)OC(=O)c1ccccc1` (stereo not given), the Potency entry in experiment [1], in experiment [2], in experiment [3], in [6], in [7] and in experiment [8] was “inactive” each time. Also, the Potency result in [9], in experiment [10], in experiment [11], in experiment [12], in [13] and in experiment [18] was “inactive” in each case. Moreover, the Potency result in [14], in [19], in experiment [15], in experiment [16] and in [17] was “inactive” throughout. The outcome in [4] and in experiment [5] was inactive.

Regarding `Cc1cc(=O)oc2cc(O[C@@H]3SC[C@@H](O)[C@H](O)[C@H]3O)ccc12`, the Potency entry in experiment [1], in experiment [2], in experiment [3], in [6], in experiment [7] and in [8] was “inactive” throughout. The Potency result in [9], in [10], in [11], in experiment [12], in experiment [13] and in experiment [18] was “inactive” in each case. For the same compound, the Potency result in experiment [14], in [15], in [16] and in experiment [17] was “inactive” throughout. The outcome in [4] and in [5] was inactive.

As for `CCC1(CO)COCOC1`, the Potency entry in [1], in experiment [2], in experiment [3], in [6], in experiment [7] and in experiment [8] was “inactive” throughout. For the same compound, the Potency result in experiment [9], in experiment [10], in experiment [11], in [12], in [13] and in experiment [18] was “inactive” each time. The Potency entry in [14], in experiment [19], in experiment [15] and in experiment [16] was “inactive” in each case. Further, the result in experiment [4] and in experiment [5] was inactive.

`C/C=C(\C)C(=O)OCCc1ccccc1`: the Potency result in [1], in [2], in experiment [3], in experiment [6], in [7] and in experiment [8] was “inactive” in each case. Also, the Potency entry in experiment [9], in [10], in experiment [11], in experiment [12], in experiment [13] and in [18] was “inactive” throughout. Moreover, the Potency entry in experiment [14], in experiment [19], in [15], in [16] and in experiment [17] was “inactive” each time. Further, the result in experiment [4] and in [5] was inactive.

Regarding `C[C@H](N)C(=O)N[C@@H](C)C(=O)NC1[C@H]2CN(c3nc4c(cc3F)c(=O)c(C(=O)O)cn4-c3ccc(F)cc3F)C[C@@H]12` (stereo not given in full), the Potency entry in experiment [1], in experiment [2], in experiment [3], in [6], in experiment [7] and in experiment [8] was “inactive” in each case. Besides, the Potency result in experiment [9], in experiment [10], in [11], in experiment [12], in [13] and in experiment [18] was “inactive” each time. For the same compound, the Potency result in experiment [15], in experiment [16] and in experiment [17] was “inactive” each time. In addition, the result in experiment [4] and in experiment [5] was inactive.

As to `Cc1cc(=O)oc2cc(O)cc(O)c12`, the Potency result in [1], in experiment [2], in [3], in experiment [6], in experiment [7] and in experiment [8] was “inactive” throughout. In addition, the Potency entry in experiment [9], in experiment [10], in [11], in experiment [12], in experiment [13] and in experiment [18] was “inactive” each time. The Potency result in [15], in [16] and in [17] was “inactive” in each case. Moreover, the result in experiment [4] and in experiment [5] was inactive.

(Values after PubChem BioAssay (Tox21).)
